# Only some compounds are listed: those with a hit (about 9.2% of all), similar ones and a draw of the others.
# ELG1 DNA repair – blocks ELG1-dependent DNA repair in HEK293T cells; HEK293T ELG1-luciferase reporter, luminescence, 16 h; DNA damage induced by 5-fluorouridine; 330,000 tested, 2.3% active; Potency, µM (highest dose often 46.1 µM), inactives show at the highest dose activity change, negative = inhibition, most hits filed as inhibitors; further: on the % scale 0 is the no-effect control and ±100 the full control effect; nearly all actives have a fitted effect of over 55% in size
#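 Quantitative HTS, concentration-response format. 2,000 cells/well co-treated with 5-fluorouridine and compound, 16 hr in 5% CO2 at 37 °C; ONE-Glo luminescence read after 30 min.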
# NPC1 promoter act – activates the NPC1 promoter | Potency, µM (series often up to 9.22 µM), without a hit: at the highest dose activation, actives largely listed as activators | 320,000 tested, 2.4% active | Huh7 NPC1 promoter luciferase reporter, 24 h; further: % of control where 0% means no effect; nearly all actives have a fitted effect of over 60% in size
#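 Readout is luciferase luminescence, reflecting NPC1 promoter activation in stably transfected Huh7 cells after 24 h compound exposure at 37 °C in reduced-serum medium with 10% FBS.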
# ELG1 genotox – inducers of genotoxicity in HEK293T ELG1-luciferase cells; HEK293T ELG1-luciferase reporter, luminescence, 16 h; Potency, µM (highest dose often 46 µM), for the others: top-dose activity change, positive = activation, hits mostly activators; 330,000 tested, 1.3% active; further: % of control where 0% means no effect; nearly all actives have a fitted effect of over 60% in size
#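 After overnight (16 hr) compound treatment at 37 °C, ELG1-luciferase HEK293T cells were lysed with ONE-Glo; luminescence quantified 30 min later at room temperature.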
# FLuc modulator – counter-screen for miR-21 project: firefly luciferase inhibitors or activators. P08659. purified FLuc, Km substrates, luminescence inhibition. Potency, µM (titrated, usually from 57.5 µM), without a hit: at the top dose activity change, negative = inhibition, hits mostly inhibitors. 360,000 tested, 6.9% active. AID 588342;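 further: plate controls were vehicle for no effect and reference inhibitor for full effect; nearly all actives have a fitted effect of over 55% in size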
# Target sequence (P08659 whole entry, looked up): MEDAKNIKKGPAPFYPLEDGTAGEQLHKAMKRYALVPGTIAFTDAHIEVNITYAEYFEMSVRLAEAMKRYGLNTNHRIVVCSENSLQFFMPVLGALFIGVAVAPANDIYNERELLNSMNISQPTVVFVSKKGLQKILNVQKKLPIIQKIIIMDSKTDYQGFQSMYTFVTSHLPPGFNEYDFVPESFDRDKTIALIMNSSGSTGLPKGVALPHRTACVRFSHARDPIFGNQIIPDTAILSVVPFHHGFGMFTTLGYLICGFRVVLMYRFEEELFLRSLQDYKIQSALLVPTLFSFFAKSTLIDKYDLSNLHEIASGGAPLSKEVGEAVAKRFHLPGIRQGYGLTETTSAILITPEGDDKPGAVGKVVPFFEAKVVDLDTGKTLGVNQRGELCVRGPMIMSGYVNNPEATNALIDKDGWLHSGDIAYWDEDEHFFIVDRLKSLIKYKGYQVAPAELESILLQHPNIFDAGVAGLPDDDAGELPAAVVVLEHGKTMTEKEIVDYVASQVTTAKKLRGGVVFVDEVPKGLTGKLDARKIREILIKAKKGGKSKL
#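 Biochemical qHTS of compounds, final roughly 60 µM downward over six points, against 10 nM purified firefly luciferase using Km concentrations of substrates (10 uM D-luciferin, 10 uM ATP) in Tris acetate pH 7.5 buffer; luminescence output.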
# Rab9 promoter act – activates the Rab9 promoter; Huh7 Rab9 promoter-luciferase reporter, luminescence, 24 h; Potency, µM (titrated, usually from 9.22 µM), for inactives: at the top dose activation, negative = inhibition, actives largely listed as activators; 320,000 tested, 2.8% active; AID 485297; further: % of control where 0% means no effect; nearly all actives have a fitted effect of over 60% in size
#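 Luminescence from Amplite-detected luciferase (10 minutes, ambient) reports Rab9 promoter activation. Before that, stable Rab9-luciferase Huh7 cells (1500/well, reduced-serum OP-MEM I plus 10% FBS) were exposed to compound for 24 hours at 37C.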
# SMN2 splice enh – increases expression of the SMN2 splice variant | 210,000 tested, 2.8% active | HEK293 SMN2-luciferase splicing reporter, luminescence, 30-36 h | Potency, µM (top dose mostly 46.1 µM), without a hit: top-dose activity change, positive = activation, most hits filed as activators; further: % of control where 0% means no effect; nearly all actives have a fitted effect of over 55% in size
#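 HEK293 cells carry an SMN2 minigene-luciferase reporter in which exon 7 inclusion puts luciferase in frame. Cells were seeded at 2000 cells/well, attached for 10-12 hours, then exposed to compounds for 30-36 hours at 37C before ONE-Glo luminescence.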
# Starred values were filed as active, the others as inactive; ? = inconclusive; nt = not tested or not shown; [ ] = dose if it differs, or a comment. The call rests on the fitted dose curve; in most records, active means well fitted curve in the direction sought with a large enough effect; inconclusive means small, poorly fitted or top-dose-only effect, or another doubt; inactive means no such curve, though single readings can be large; an effect the other way counts as inactive or inconclusive. Potency means the concentration at half of the fitted maximal effect.
SMILES,ELG1 DNA repair,NPC1 promoter act,ELG1 genotox,FLuc modulator,Rab9 promoter act,SMN2 splice enh
CCOC(=O)c1cc2c(ccn2C)n1CC(=O)N1CCN(c2ccccc2OC)CC1,?,0%,-14%,3%,0%,8%
COc1ccc(NC(=O)c2cc(-c3cc(C)cc(C)c3O)n[nH]2)cc1Cl,21µM*,11%,-24%,?,1%,-45%
Cc1ccc(NC(=O)c2cnc(SCC(=O)NCC3CCCO3)n(C)c2=O)cc1C (stereo not given),?,?,21µM*,4.8µM*,?,nt
COc1ccc(CNC(=O)C2CCN(C(=O)N3CCOc4ccc(Cl)cc43)CC2)cc1,nt,nt,nt,-11%,nt,nt
COc1ccc(-c2nnc3n(CCc4ccccc4)c(=O)c4ccccc4n23)cc1OC,6.5µM*,-1%,-5%,-7%,-5%,nt
COc1cc(CC(=O)OCC(=O)Nc2sccc2C(N)=O)cc(OC)c1OC,7.3µM*,-17%,-9%,-6%,-6%,-37%
O=C(/C=C\c1ccco1)Nc1nc(-c2ccccc2)cs1,?,13%,3%,12µM*,?,?
COc1ccc(C)c2sc(=NC(=O)c3ccc(C(C)=O)cc3)n(C)c12,?,0.56µM*,?,0.67µM*,0.5µM*,nt
CCCCOC(=O)c1ccc(NC(=O)CSc2nnnn2C)cc1,16%,-1%,7%,0%,16%,nt
Cc1ccc(Cl)cc1N1CCN(C(=O)c2ccc(NS(=O)(=O)c3c(C)noc3C)cc2)CC1,?,1%,4%,0%,2%,-8%
Cc1nc2cc(-c3ccccc3)nn2c(C)c1CCC(=O)NCc1ccco1,?,6%,-3%,?,3%,-12%
O=[N+]([O-])c1ccc(O)c(-c2nn[nH]n2)c1,?,13%,?,27µM*,27%,-3%
Cc1ccc(C(=O)N/N=C2\CCCc3ccccc32)c(C)c1,?,2.8µM*,13%,6µM*,?,13µM*
Cc1cccc(Cn2c(NCC(C)O)nc3c2c(=O)n(C)c(=O)n3C)c1 (stereo not given),15µM*,-9%,-6%,6%,-23%,-91%
COC(=O)c1ccc(-c2nc3ccc(C)cc3o2)cc1,?,?,?,1.2µM*,?,4.5µM*
CC(C)(C)c1ccc(C(=O)NNC(=O)CCC(=O)Nc2ccccc2)cc1,7%,11%,17%,3.4µM*,6%,nt
O=C1NCCCN1Cc1ccc(Cl)cc1,-1%,3%,-2%,0%,1%,nt
N#C/C(=C\c1cn(CCOc2ccccc2)c2ccccc12)C(=O)NCC1CCCO1 (stereo not given),?,-2%,-5%,?,-2%,-8%
COc1ccc(COC(=O)C2CCN(S(=O)(=O)c3ccc(C)cc3)CC2)cc1,5%,2%,3%,8%,4%,nt
O=C(N/N=C1\CCCc2ccccc21)c1ccc([N+](=O)[O-])cc1,?,?,?,6µM*,3.5µM*,14µM*
CCNc1nc(N)c(C(=O)c2ccc(Cl)s2)s1,?,?,?,9.5µM*,3.5µM*,20µM*
COc1ccc(C(=O)N2CCCC(C(=O)N3CCN(c4ccccc4)CC3)C2)cc1 (stereo not given),-21%,-2%,-7%,-1%,1%,nt
CC(C)OC(=O)CSc1ncnc2c1cnn2-c1ccccc1,19%,2%,27%,8.5µM*,20%,-14%
O=C(NCCc1cccs1)C1CC(c2ccccc2[N+](=O)[O-])=NO1 (stereo not given),?,?,15%,15µM*,?,24%
CC(CCn1cccn1)NC(=O)c1cc(COc2ccc(F)cc2F)on1 (stereo not given),-2%,-3%,0%,-4%,-2%,nt
SMILES,ELG1 DNA repair,NPC1 promoter act,ELG1 genotox,FLuc modulator,Rab9 promoter act,SMN2 splice enh
CC(=O)c1cc2ccc(O)cc2oc1=O,5%,0%,2%,0%,-7%,nt
COCCCn1[nH]c2c3c(ccc2c1=O)C(=O)c1ccccc1C3=O,26µM*,17%,-10%,?,10%,20%
CC(Sc1nnc(-c2ccco2)o1)C(=O)NCCC1=CCCCC1 (stereo not given),5%,1%,-1%,1%,-5%,6%
CCCn1c(O)c(N=Nc2ccc3ccccc3n2)c2ccccc21,?,1µM*,?,8.5µM*,0.71µM*,?
COc1ccc(OC)c(/C=C/C(=O)N(C)CC(=O)Nc2ccc(N3CCOCC3)cc2)c1,-28%,3%,3%,?,-2%,nt
CCOC(=O)C1CCN(C(c2ccccc2OC)c2c(O)cc(C)n(CCOC)c2=O)CC1 (stereo not given),nt,nt,nt,2%,nt,nt
O=C(COc1cccc(Br)c1)N/N=C1\CCCc2ccccc21,?,7%,9%,?,15%,10%
CCCNC(=O)CS(=O)(=O)c1ccccc1,20%,3%,-3%,-6%,3%,nt
COc1ccc(/C=N/N=C(\N)c2nonc2N)cc1,?,0.63µM*,0.73µM*,2.1µM*,0.4µM*,4.5µM*
COc1ccc(S(=O)(=O)N2CCCCC2)cc1NC(=O)CCNC(=O)c1ccc(Br)cc1,14%,-1%,18%,-1%,-1%,nt
O=C(O)c1cccc(Nc2nc(Nc3ccccc3)nc(N3CCCC3)n2)c1,0%,3.2µM*,-9%,?,?,4%
CCCCNc1nnc(SCC(=O)N2CCN(S(=O)(=O)c3ccc4ccccc4c3)CC2)s1,23µM*,0%,-9%,7%,-2%,-23%
COc1ccc(-c2nn(-c3ccccc3)cc2CO)cc1,?,3%,?,?,?,-44%
CCCCc1ccc(NC(=S)NCCc2ccc(S(N)(=O)=O)cc2)cc1,?,-15%,-6%,1%,1%,-44%
Nc1ccc2c(c1)C(=O)C(=O)c1ccccc1-2,4.6µM*,-34%,-21%,?,-41%,-62%
CSc1ccc(S(=O)(=O)N2c3ccccc3CC2C)cc1 (stereo not given),-4%,-13%,-4%,0%,3%,nt
CC(=O)c1ccc(NC(=O)c2cc3c(=O)oc4ccc(C)cc4c3s2)cc1,nt,nt,nt,-5%,nt,-8%
COc1cc(/C=N/NC(=O)c2cc(-c3ccco3)nc3ccccc23)cc(OC)c1O,?,-6%,-5%,12µM*,-2%,nt
C=CCc1ccc(OCCCCOc2ccc(C(=O)O)cc2)c(OC)c1,-7%,-4%,0%,13µM*,2%,18%
CCOc1ccc(N=CNc2ccc(OCC)cc2)cc1,4%,12%,-1%,?,-5%,nt
COc1ccc(-c2csc(NC(=O)CCCc3nc4ccccc4c(=O)[nH]3)n2)cc1OC,?,-1%,-20%,?,-1%,nt
COc1ccc(-c2cc(C(=O)Nc3c(C(=O)c4ccc(Cl)cc4)oc4ccccc34)no2)cc1,nt,nt,nt,-1%,nt,nt
COCC(=O)N1CCC2(CC1)CCN(c1ccncc1)CC2,nt,nt,nt,nt,nt,-15%
C=CCn1c(SCc2ccc(C(=O)Nc3nccs3)cc2)nnc1-c1ccc(C)c(Cl)c1,?,1%,-14%,11µM*,-1%,-97%
CCOC(=O)c1ccc(-c2ccc3[nH]c4ccccc4c(=O)c3c2)cc1F,?,?,?,0.54µM*,-3%,nt

# Screening data (PubChem)
